Sampled rows, rich in hits. Any-hit rate of the full collection: about 7.9%.
SW480 rerep: induces DNA re-replication in SW480 colon adenocarcinoma cells; SW480 DNA re-replication, Hoechst DNA content imaging, 48 h; Potency, µM (doses to about 46.1 µM), for the others: at the highest dose re-replication activation, hits mostly activators; 340,000 tested, 1.8% active; note: % of control where 0% means no effect; nearly all actives have a fitted effect of over 55% in size
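DNA re-replication was detected as more nuclei of elevated Hoechst intensity after 48 hr exposure to compound (23 nL pinned per well of 250 cells).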
HT1080 IDH1KD tx: HT-1080 IDH1 knockdown cell toxicity (counter line); HT-1080 IDH1 knockdown viability, ATP luminescence, 48 h; Potency, µM (top dose mostly 46.1 µM), inactives show at the highest dose activity, negative = toxicity, hits mostly cytotoxic; 360,000 tested, 2% active;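 note: 0% = DMSO wells and -100% = cell-free medium wells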
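HT-1080-IDH1KD cells (IDH1 knocked down), 750/well in RPMI with 5% FBS, treated with compound 48 h at 37 degrees C. Viability by CellTiter-Glo luminescence, normalised to DMSO and no-cell wells; concentration-response curves classed.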
KB-3-1 tox: KB-3-1 parental cell cytotoxicity; Potency, µM (doses to about 46.1 µM), actives largely listed as cytotoxic; 400,000 tested, 1.4% active; KB-3-1 viability, CellTiter-Glo ATP luminescence, 72 h; note: % is set by controls: 0 for no effect and ±100 for the full control effect; nearly all actives have a fitted effect of over 60% in size
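72 h, 37 °C compound treatment of KB-3-1 parental cells; CellTiter-Glo added, 10 min, luminescence read. Data corrected against DMSO-only plates and normalized before curve fitting.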
MCF10A rereplic: induces DNA re-replication in MCF 10a normal breast cells | MCF 10A DNA re-replication, Hoechst nuclear intensity, 48 h | Potency, µM (highest dose often 46.1 µM), for inactives: at the top dose activity, positive = re-replication, actives largely listed as activators | 350,000 tested, 2.9% active | AID 624296; note: % of control where 0% means no effect; nearly all actives have a fitted effect of over 50% in size
HT1080-NT tox: kills 2HG-producing HT-1080-NT fibrosarcoma cells; HT-1080-NT fibrosarcoma viability, CellTiter-Glo ATP luminescence, 48 h; Potency, µM (top dose mostly 46.1 µM), for inactives: at the top dose activity, negative = less viability, most hits filed as cytotoxic; 360,000 tested, 1.6% active;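 note: NT is the 2HG producing partner of a matched IDH1 knockdown line; 0% = DMSO-treated cells and -100% = media-only wells without cells; nearly all actives have a fitted effect of over 55% in size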
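Read-out is CellTiter-Glo luminescence after 10 minutes at room temperature, following 48 hours' compound treatment of HT-1080-NT cells (750 cells/well, RPMI, 5% FBS, 37 degrees C).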
KB-V1 cytotox: kills drug-selected multidrug resistant KB-V1 cells; KB-V1 MDR cells viability, CellTiter-Glo, 72 h; Potency, µM (series often up to 46.1 µM), actives largely listed as cytotoxic; 400,000 tested, 3.4% active; AID 1347076; note: % is set by controls: 0 for no effect and ±100 for the full control effect; nearly all actives have a fitted effect of over 60% in size
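Compound-treated KB-V1 multidrug-resistant cells, 72 h, 37 degrees C; viability by CellTiter-Glo. Fitted qHTS curves give the values.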
Starred values were filed as active, the others as inactive; i = inactive; ? = inconclusive; . = no result given; [ ] = another dose, or the depositor's remark. Calls come from the whole dose curve; as a rule, active = well fitted curve in the direction sought with a large enough effect; inconclusive = small, poorly fitted or top-dose-only effect, or another doubt; inactive = no such curve, though single readings can be large; an effect the other way counts as inactive or inconclusive. Potency is the fitted concentration of half-maximal effect.

SMILES	SW480 rerep	HT1080 IDH1KD tx	KB-3-1 tox	MCF10A rereplic	HT1080-NT tox	KB-V1 cytotox
C[N+]1(CCC(=O)c2ccccc2)CCCCC1	7%	7%	?	-34%	19%	i
COc1ccc(NS(=O)(=O)c2cc(NC(=O)c3cnc(C)cn3)ccc2N2CCCCC2)cc1	5%	-13%	i	25%	-9%	i
O=C(CCCl)Nc1nc2c(s1)CCc1ccccc1-2	?	9.2µM*	?	18µM*	9.2µM*	i
CCOC(=O)c1ccc(NC(=O)C23CCC(C)(C(=O)O2)C3(C)C)cc1 (stereo not given)	13%	-10%	i	5%	-4%	?
O=S(=O)(Oc1ccccc1)c1ccc(Cl)c(Cl)c1	-9%	20%	i	-15%	25%	?
N#C/C(=C/c1ccc(-c2ccc(S(N)(=O)=O)cc2)o1)c1nc2ccccc2s1	10µM*	?	i	3.7µM*	?	i
O=C(COc1ccc(F)cc1)Nc1nc(-c2ccccn2)cs1	?	?	?	15%	-20%	5.8µM*
CN(C)S(=O)(=O)c1cccc(NC(=O)CCNC(=O)Nc2ccccc2)c1	-13%	4%	i	5%	3%	i
COCCn1c(SCc2ccc(F)cc2)nc2c1c(=O)[nH]c(=O)n2C	8%	1%	i	0.46µM*	-15%	i
COc1ccccc1/C=C/C=N/n1c(-c2ccc(Cl)cc2)n[nH]c1=S	-14%	5%	i	?	6%	i
FC(F)(F)c1cccc(-c2cc(C3CCNCC3)[nH]n2)c1	?	?	i	?	16µM*	i
CCOc1ccc(C(=O)NCC(c2cccs2)N(C)C)cc1OCC (stereo not given)	-3%	5%	i	-10%	-5%	23µM*
CCCCOCCCNC(=O)C[C@@H]1C[C@@]2(C(=O)OCC)CCC=C2N(Cc2ccc(Cl)cc2Cl)C1=O	.	?	?	.	?	18µM*
N#CC(C#N)=C1C=CC=CN1/C(=C\c1ccco1)C(=O)c1ccc(-c2ccccc2)cc1	.	?	i	3.3µM*	?	i
CCc1nc2ccc(C(=O)Nc3cccc(NS(C)(=O)=O)c3)cn2c1N(C=O)CCC(C)C	.	-21%	i	.	-17%	i
COc1ccc(N2CCN(C(=O)CNC(=O)Cc3ccccc3)CC2)cc1	6%	-3%	.	0%	0%	.
C#CCNC(=O)c1cc2sccc2n1C	2%	-2%	i	12%	-1%	i
COCCn1c(COc2ccc(C)cc2)nc2ccccc21	?	-19%	i	3%	-10%	?
O=C(NCCc1ccccc1)c1ccc2c(c1)N(Cc1ccc(Cl)cc1)C(=O)CS2	.	.	23µM*	.	.	i
O=C(COC(=O)c1ccc([N+](=O)[O-])cc1)Nc1ccc(Cl)cn1	-17%	4%	i	-2%	8%	?
Cc1ccc(-c2csc3nc4c5ccccc5c(NCCCN(C)C)nn4c(=O)c23)cc1	?	-1%	?	18µM*	0%	i
CCOC(CCn1c(SCc2ccc([N+](=O)[O-])cc2)nc2ccccc2c1=O)OCC	-52%	0%	i	-3%	-15%	3.7µM*
O=C1NC2(CCCCC2)C(=O)N1CCN1C(=O)c2ccccc2C1=O	-4%	0%	i	13%	7%	i
CCC(=O)Nc1ccc(NC(=O)c2ccc3c(c2)OCO3)cc1	1%	-17%	i	-17%	-19%	i
C#CCOc1ccc(C2C3=C(COC3=O)Nc3cc4c(cc32)OCO4)cc1OC (stereo not given)	0.52µM*	0.092µM*	?	?	0.046µM*	4.6µM*
SMILES	SW480 rerep	HT1080 IDH1KD tx	KB-3-1 tox	MCF10A rereplic	HT1080-NT tox	KB-V1 cytotox
O=C(COC(=O)/C=C/c1ccc([N+](=O)[O-])cc1)NCc1ccccc1	-4%	0%	i	3%	-2%	i
COc1ccc(-c2nc3ccccc3c(C(=O)Nc3ccc(S(=O)(=O)Nc4cc(C)on4)cc3)c2C)cc1	?	?	?	18µM*	?	i
CC(C)(C)C1CCC(=NNc2ccc(S(N)(=O)=O)cc2[N+](=O)[O-])CC1 (stereo not given)	14%	18µM*	?	?	?	i
NC(Cc1ccc(Cl)cc1)c1csc(Nc2cc(Oc3ccccc3)ncn2)n1 (stereo not given)	.	18µM*	?	.	18µM*	?
O=C1[C@@H](Oc2ccccc2)[C@@H](c2ccncc2)N1c1ccccc1	?	21µM*	i	9%	?	i
COC1=CC(=O)C[C@@H](C)[C@]12Oc1c(Cl)c(OC)cc(OC)c1C2=O	?	?	i	?	?	?
O=C1NCCN(CC2CCN(CCC3CCCC3)CC2)C1=O	-1%	9%	i	?	1%	i
CCOC(=O)c1ccccc1NC(=O)Cn1ncc2c1-c1ccccc1OC2	.	.	?	.	.	i
O=C(NN(c1ccccc1)c1ccccc1)c1ccc([N+](=O)[O-])o1	12µM*	?	?	?	?	?
Cc1onc(-c2ccccc2Cl)c1C(=O)Nc1cccc(-c2cn3cccnc3n2)c1	20%	-23%	i	?	-1%	16µM*
O=C(OC(c1ccccc1)c1nccc2ccccc12)c1cc([N+](=O)[O-])cc([N+](=O)[O-])c1 (stereo not given)	?	-14%	i	?	-10%	8.2µM*
Cc1cccc(/C=N/NC(=O)c2ccc(NC(=O)c3ccc(F)cc3)cc2)n1	-30%	-24%	i	21µM*	-23%	i
S=C(Nc1ccccc1Cl)N1CCCCCC1	1%	8%	i	-17%	24%	i
O=C(N[C@H]1CCCCNC1=O)c1cc(COc2ccc(F)cc2F)on1	-3%	-4%	i	-1%	0%	i
CCOc1ccc2c(c1)c1nc3ccccc3nc1n2C	2%	3%	i	4%	-1%	i
CCN(CC)Cc1c(O)ccc2c(=O)c(-c3ccc(Cl)cc3)coc12	-13%	-1%	i	?	-2%	i
COc1ccc(-c2noc(CCC(=O)Nc3ccc(C(F)(F)F)cc3)n2)cc1	.	.	i	.	.	?
O=C(c1cccc([N+](=O)[O-])c1)c1ccccn1	-23%	2%	i	-4%	24%	i
COc1ccccc1CNC(=O)CN(C)CC(=O)Nc1ccccc1Br	-12%	2%	i	0%	-3%	i
Cc1ccc(-n2c(Cl)c(Cl)nc(Cl)c2=O)cc1	8.2µM*	2.9µM*	?	1.8µM*	2.6µM*	i

Assay outcomes: PubChem BioAssay, National Center for Advancing Translational Sciences (NCATS)
